In article PMC7862700, “An all-to-all approach to the identification of sequence-specific readers for epigenetic DNA modifications on cytosine”:

Assays:
Assay in all cases: DAPPL (digital affinity profiling via proximity ligation, sequencing); 10 mM Tris-HCl pH 7.5, 50 mM NaCl, 1 mM DTT, 4% glycerol, room temperature, 30 min; GST-TFs on glutathione beads, 16-mer random dsDNA library, 0.1% formaldehyde crosslink after washing; high values mean tight binding
[1] = target: T1, FEV (Homo sapiens, UniProt Q99581 1-238); details: protein: recombinant; tags: N-terminal GST; dsDNA, one strand shown
T1 sequence: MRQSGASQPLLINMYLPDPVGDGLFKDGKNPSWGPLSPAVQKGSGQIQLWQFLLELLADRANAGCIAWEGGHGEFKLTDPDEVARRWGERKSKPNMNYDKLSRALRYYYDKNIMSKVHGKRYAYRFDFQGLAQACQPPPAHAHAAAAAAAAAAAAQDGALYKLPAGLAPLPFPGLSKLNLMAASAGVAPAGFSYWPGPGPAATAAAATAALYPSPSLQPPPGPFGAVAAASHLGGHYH
Outline: (§1)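 Human transcription factors were made in yeast as GST fusions, captured on glutathione beads and barcoded with DNA. With a tag-only sample included, the pool was incubated with 200 nmole of a random double-stranded 16-mer DNA library in Tris/NaCl/DTT/glycerol buffer at room temperature for 30 min, then crosslinked with 0.1% formaldehyde after washing, ligated by proximity, amplified and sequenced. For binding signal, each hexamer's read frequency for a factor is divided by its frequency for the tag-only sample.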

[2] = target: ETV5 (Homo sapiens, UniProt P41161 1-510); details: protein: recombinant; tags: N-terminal GST; dsDNA, one strand shown
ETV5, sequence (P41161 whole entry): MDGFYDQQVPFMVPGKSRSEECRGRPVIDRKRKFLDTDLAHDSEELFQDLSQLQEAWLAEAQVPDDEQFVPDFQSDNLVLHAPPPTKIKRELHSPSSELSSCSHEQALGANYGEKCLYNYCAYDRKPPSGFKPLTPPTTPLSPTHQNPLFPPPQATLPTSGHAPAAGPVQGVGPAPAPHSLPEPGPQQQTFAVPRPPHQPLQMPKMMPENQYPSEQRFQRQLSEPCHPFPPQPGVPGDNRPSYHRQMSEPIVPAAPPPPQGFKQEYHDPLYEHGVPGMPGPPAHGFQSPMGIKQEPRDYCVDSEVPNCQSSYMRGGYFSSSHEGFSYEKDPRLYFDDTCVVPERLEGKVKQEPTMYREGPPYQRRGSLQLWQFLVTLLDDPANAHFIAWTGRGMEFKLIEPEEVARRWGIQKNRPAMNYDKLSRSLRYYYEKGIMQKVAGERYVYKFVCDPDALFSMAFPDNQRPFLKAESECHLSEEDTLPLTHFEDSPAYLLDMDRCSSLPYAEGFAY
Outline: as §1

[3] = target: HSF1 (Homo sapiens, UniProt Q00613 1-529); details: protein: recombinant; tags: N-terminal GST; chain copies: 3; dsDNA, one strand shown
HSF1, sequence (Q00613 whole entry): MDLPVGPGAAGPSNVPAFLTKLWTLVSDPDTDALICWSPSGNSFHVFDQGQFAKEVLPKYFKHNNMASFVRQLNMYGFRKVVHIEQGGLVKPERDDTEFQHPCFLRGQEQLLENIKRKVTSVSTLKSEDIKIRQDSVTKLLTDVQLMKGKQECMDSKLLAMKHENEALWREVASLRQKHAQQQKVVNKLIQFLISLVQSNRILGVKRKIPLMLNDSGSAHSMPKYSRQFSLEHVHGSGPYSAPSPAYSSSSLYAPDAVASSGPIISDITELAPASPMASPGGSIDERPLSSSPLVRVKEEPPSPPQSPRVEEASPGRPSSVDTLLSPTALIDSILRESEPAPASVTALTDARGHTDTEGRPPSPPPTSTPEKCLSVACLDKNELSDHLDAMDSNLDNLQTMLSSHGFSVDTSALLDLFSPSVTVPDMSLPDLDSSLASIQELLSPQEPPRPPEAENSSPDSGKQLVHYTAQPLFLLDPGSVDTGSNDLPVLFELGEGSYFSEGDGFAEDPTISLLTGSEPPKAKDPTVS
Outline: as §1

[4] = target: T2, SPIC (Homo sapiens, UniProt Q8N5J4 1-248); details: protein: recombinant; tags: N-terminal GST; dsDNA, one strand shown
T2 sequence: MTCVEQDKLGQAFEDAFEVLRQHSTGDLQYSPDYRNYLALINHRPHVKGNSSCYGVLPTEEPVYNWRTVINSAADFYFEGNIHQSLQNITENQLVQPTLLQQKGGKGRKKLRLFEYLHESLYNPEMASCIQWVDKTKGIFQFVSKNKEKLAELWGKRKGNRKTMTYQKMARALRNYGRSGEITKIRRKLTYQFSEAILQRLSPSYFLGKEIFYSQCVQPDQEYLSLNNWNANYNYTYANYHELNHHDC
Outline: as §1

[5] = target: ELF4 (Homo sapiens, UniProt Q99607 1-663); details: protein: recombinant; tags: N-terminal GST; dsDNA, one strand shown
ELF4, sequence (Q99607 whole entry): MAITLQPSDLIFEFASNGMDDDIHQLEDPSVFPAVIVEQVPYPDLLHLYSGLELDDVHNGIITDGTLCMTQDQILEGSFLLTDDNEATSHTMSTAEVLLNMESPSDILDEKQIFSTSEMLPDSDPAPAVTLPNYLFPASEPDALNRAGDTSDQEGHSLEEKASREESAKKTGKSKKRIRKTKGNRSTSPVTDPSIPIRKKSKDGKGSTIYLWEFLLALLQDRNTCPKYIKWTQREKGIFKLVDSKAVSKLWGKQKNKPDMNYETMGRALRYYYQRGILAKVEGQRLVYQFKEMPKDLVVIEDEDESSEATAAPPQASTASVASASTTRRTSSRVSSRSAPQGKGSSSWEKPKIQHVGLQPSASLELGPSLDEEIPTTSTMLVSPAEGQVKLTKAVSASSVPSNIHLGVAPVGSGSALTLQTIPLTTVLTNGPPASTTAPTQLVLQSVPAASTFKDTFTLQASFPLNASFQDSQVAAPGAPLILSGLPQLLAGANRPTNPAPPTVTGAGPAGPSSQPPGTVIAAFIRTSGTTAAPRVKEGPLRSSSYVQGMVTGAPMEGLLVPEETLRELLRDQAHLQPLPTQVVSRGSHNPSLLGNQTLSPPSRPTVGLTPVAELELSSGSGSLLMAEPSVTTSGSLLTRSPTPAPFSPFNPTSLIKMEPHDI
Outline: as §1

[6] = target: T3, ELK4 (Homo sapiens, UniProt P28324-2 1-405); details: protein: recombinant; tags: N-terminal GST; dsDNA, one strand shown
T3 sequence: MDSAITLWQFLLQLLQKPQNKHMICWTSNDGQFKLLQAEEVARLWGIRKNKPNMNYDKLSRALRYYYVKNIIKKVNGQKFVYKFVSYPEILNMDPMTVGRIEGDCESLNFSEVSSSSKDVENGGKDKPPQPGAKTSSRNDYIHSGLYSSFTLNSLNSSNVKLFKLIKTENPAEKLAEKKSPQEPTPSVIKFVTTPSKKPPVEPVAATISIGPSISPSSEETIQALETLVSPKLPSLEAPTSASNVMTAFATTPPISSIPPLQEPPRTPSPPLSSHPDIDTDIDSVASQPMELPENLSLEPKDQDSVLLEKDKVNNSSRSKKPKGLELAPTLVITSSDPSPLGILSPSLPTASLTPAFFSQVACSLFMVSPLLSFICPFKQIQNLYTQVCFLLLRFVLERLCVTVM
Outline: as §1

[7] = target: T4, ETV2 (Homo sapiens, UniProt O00321 1-342); details: protein: recombinant; tags: N-terminal GST; dsDNA, one strand shown
T4 sequence: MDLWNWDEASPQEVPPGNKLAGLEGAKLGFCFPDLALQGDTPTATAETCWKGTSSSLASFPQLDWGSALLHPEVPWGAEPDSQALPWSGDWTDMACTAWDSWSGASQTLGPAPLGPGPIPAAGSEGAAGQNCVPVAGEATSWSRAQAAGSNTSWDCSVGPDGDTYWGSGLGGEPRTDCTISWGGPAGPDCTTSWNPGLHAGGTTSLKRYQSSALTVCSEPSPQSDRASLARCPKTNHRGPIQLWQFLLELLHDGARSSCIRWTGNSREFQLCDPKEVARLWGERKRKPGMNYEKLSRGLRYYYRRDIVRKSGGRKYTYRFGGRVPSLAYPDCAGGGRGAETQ
Outline: as §1

[8] = target: T5, ELF3 (Homo sapiens, UniProt P78545 1-371); details: protein: recombinant; tags: N-terminal GST; dsDNA, one strand shown
T5 sequence: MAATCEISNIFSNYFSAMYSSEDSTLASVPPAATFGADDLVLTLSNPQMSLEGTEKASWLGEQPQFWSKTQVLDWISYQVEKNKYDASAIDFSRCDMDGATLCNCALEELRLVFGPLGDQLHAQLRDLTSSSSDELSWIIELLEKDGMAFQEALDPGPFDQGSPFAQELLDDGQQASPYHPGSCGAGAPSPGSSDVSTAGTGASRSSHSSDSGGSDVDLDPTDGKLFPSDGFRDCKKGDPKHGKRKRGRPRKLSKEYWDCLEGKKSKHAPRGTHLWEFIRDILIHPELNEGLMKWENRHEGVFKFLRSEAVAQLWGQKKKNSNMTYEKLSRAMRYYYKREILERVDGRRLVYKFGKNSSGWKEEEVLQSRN
Outline: as §1

[9] = target: CRX (Homo sapiens, UniProt O43186 1-299); details: protein: recombinant; tags: N-terminal GST; dsDNA, one strand shown
CRX, sequence (O43186 whole entry): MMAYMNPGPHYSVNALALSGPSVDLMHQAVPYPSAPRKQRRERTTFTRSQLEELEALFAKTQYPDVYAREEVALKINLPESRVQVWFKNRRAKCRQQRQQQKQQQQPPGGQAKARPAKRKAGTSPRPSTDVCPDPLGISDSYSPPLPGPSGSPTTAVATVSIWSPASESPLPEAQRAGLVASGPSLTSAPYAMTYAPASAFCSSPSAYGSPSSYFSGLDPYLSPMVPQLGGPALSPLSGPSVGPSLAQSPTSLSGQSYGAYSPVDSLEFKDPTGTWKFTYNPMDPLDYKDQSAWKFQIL
Outline: as §1

[10] = target: ETV1 (Homo sapiens, UniProt P50549 1-477); details: protein: recombinant; tags: N-terminal GST; dsDNA, one strand shown
ETV1, sequence (P50549 whole entry): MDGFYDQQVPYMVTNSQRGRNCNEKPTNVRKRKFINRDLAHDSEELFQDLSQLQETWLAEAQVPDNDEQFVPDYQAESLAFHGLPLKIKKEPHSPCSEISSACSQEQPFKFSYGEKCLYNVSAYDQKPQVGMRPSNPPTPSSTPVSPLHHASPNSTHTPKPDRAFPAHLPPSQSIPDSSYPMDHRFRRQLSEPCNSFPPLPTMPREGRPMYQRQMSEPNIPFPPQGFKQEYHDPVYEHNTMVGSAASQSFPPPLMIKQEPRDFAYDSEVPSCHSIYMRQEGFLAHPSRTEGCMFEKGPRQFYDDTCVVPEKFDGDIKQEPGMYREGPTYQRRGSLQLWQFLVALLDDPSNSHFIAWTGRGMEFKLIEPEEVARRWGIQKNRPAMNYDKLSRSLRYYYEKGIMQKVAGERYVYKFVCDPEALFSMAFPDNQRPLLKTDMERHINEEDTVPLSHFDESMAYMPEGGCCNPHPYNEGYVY
Outline: as §1

[11] = target: T6, ERF (Homo sapiens, UniProt P50548 1-548); details: protein: recombinant; tags: N-terminal GST; dsDNA, one strand shown
T6 sequence: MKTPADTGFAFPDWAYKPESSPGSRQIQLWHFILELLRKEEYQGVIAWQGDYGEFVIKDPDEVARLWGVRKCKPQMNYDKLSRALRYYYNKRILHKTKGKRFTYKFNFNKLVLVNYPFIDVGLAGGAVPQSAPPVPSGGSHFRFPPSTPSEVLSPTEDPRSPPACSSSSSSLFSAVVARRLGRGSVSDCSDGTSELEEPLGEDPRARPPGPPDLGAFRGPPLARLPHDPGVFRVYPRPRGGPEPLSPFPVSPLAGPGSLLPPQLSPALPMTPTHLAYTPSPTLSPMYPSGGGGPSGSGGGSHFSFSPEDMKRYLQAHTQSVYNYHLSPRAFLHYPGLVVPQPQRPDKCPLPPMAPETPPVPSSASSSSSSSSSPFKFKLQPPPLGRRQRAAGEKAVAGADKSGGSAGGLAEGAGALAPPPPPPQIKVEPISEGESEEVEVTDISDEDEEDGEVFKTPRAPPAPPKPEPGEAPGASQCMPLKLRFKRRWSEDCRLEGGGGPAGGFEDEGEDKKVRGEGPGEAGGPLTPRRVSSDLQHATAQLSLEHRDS
Outline: as §1

[12] = target: T7, ETV3L (Homo sapiens, UniProt Q6ZN32 1-361); details: protein: recombinant; tags: N-terminal GST; dsDNA, one strand shown
T7 sequence: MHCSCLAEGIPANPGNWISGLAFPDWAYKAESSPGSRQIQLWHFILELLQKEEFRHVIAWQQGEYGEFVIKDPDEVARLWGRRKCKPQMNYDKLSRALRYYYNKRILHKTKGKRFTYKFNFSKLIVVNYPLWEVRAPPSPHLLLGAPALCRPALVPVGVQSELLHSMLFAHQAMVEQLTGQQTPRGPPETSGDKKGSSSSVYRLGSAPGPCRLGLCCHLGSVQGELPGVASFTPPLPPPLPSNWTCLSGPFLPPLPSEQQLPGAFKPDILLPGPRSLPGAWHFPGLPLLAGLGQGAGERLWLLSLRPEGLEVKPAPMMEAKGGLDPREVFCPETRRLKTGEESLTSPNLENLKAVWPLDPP
Outline: as §1

[13] = target: T8, ETS2 (Homo sapiens, UniProt P15036 1-469); details: protein: recombinant; tags: N-terminal GST; dsDNA, one strand shown
T8 sequence: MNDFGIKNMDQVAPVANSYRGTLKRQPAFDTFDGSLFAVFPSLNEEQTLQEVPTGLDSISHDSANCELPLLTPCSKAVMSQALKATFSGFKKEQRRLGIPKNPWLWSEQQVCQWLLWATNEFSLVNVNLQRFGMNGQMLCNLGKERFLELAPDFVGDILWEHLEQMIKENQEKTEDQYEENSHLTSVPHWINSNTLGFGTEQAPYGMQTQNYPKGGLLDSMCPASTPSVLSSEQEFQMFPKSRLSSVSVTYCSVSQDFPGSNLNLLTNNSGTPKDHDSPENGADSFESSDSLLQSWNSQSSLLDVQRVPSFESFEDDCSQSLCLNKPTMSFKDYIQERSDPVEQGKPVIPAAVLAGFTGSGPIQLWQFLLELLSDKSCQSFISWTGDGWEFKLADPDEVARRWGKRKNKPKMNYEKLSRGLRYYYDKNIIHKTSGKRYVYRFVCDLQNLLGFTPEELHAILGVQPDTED
Outline: as §1

[14] = target: T9, SPDEF (Homo sapiens, UniProt O95238 1-335); details: protein: recombinant; tags: N-terminal GST; dsDNA, one strand shown
T9 sequence: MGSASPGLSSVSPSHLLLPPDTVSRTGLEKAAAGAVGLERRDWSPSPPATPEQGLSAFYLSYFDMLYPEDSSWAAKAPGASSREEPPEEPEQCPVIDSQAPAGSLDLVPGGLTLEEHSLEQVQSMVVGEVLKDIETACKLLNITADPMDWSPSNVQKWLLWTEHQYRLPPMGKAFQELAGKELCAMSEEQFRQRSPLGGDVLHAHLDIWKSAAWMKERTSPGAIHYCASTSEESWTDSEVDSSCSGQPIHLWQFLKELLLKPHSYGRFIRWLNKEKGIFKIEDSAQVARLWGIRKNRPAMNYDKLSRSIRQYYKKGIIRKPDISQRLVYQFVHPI
Outline: as §1

[15] = target: T10, ETV7 (Homo sapiens, UniProt Q9Y603 1-341); details: protein: recombinant; tags: N-terminal GST; dsDNA, one strand shown
T10 sequence: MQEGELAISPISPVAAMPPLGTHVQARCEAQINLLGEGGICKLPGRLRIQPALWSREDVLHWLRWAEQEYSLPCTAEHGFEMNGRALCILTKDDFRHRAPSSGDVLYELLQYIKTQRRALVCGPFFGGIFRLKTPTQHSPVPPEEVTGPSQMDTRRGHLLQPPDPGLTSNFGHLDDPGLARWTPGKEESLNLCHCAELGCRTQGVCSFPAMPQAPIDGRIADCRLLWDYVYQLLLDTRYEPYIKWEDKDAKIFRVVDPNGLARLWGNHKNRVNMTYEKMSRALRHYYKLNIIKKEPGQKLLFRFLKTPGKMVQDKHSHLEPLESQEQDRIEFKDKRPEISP
Outline: as §1

[16] = target: T11, ELF5 (Homo sapiens, UniProt Q9UKW6-2 1-255); details: protein: recombinant; tags: N-terminal GST; dsDNA, one strand shown
T11 sequence: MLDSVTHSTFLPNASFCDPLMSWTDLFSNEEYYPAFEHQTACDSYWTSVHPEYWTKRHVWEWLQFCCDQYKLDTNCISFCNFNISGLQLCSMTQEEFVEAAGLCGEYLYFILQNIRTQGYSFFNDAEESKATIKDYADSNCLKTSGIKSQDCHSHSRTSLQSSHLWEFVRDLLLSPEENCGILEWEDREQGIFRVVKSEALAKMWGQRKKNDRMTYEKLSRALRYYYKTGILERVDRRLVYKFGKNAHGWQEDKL
Outline: as §1

[17] = target: T12, ETV3 (Homo sapiens, UniProt P41162-2 1-143); details: protein: recombinant; tags: N-terminal GST; dsDNA, one strand shown
T12 sequence: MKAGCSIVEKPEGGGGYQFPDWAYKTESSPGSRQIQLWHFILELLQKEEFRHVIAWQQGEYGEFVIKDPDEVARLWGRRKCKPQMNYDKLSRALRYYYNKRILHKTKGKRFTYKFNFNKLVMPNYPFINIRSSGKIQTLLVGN
Outline: as §1

[18] = target: ETV6 (Homo sapiens, UniProt P41212 1-452); details: protein: recombinant; tags: N-terminal GST; dsDNA, one strand shown
ETV6, sequence (P41212 whole entry): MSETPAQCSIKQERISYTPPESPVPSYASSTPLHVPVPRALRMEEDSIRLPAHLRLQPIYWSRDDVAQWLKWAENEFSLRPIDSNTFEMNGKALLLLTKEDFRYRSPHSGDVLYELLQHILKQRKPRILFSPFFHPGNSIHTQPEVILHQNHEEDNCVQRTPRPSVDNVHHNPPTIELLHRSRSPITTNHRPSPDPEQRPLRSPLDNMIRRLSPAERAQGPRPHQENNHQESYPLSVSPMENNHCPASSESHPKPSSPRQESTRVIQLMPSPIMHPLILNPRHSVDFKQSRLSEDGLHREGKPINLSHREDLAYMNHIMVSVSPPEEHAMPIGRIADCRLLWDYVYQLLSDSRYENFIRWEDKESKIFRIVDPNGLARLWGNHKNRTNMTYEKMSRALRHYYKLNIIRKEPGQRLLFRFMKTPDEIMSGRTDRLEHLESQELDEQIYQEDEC
Outline: as §1

TTCTAT
binding signal [1]: 1.4 fold enrichment (6-mer frequency, TF over GST control) | binding signal [2]: 1.43 fold enrichment (6-mer frequency, TF over GST control) | binding signal [3]: 2.05 fold enrichment (6-mer frequency, TF over GST control) | binding signal [4]: 1.44 fold enrichment (6-mer frequency, TF over GST control) | binding signal [5]: 1.4 fold enrichment (6-mer frequency, TF over GST control) | binding signal [6]: 1.52 fold enrichment (6-mer frequency, TF over GST control) | binding signal [7]: 1.32 fold enrichment (6-mer frequency, TF over GST control) | binding signal [8]: 1.28 fold enrichment (6-mer frequency, TF over GST control) | binding signal [9]: 1.67 fold enrichment (6-mer frequency, TF over GST control) | binding signal [10]: 1.3 fold enrichment (6-mer frequency, TF over GST control) | binding signal [11]: 1.46 fold enrichment (6-mer frequency, TF over GST control) | binding signal [12]: 1.35 fold enrichment (6-mer frequency, TF over GST control) | binding signal [13]: 1.38 fold enrichment (6-mer frequency, TF over GST control) | binding signal [14]: 1.35 fold enrichment (6-mer frequency, TF over GST control) | binding signal [15]: 1.33 fold enrichment (6-mer frequency, TF over GST control) | binding signal [16]: 1.3 fold enrichment (6-mer frequency, TF over GST control) | binding signal [17]: 1.33 fold enrichment (6-mer frequency, TF over GST control) | binding signal [18]: 1.28 fold enrichment (6-mer frequency, TF over GST control)
